{"source": "PubChem BioAssay (NCATS)", "note": "Records with an inconclusive call do not appear. Calls of active or inactive are those of the source. The call rests on the fitted dose curve; in most records, active means well fitted inhibition curve with a large enough effect; inconclusive means small, poorly fitted or top-dose-only effect; inactive means flat fitted curve, though single readings scatter. On the % scale 0 is the no-effect control and ±100 the full control effect; potency means the concentration at half of the fitted maximal effect.", "data": [{"target": "Phospholipid hydroperoxide glutathione peroxidase GPX4 (Homo sapiens) (UniProt P36969)", "sequence (P36969 whole entry, looked up)": "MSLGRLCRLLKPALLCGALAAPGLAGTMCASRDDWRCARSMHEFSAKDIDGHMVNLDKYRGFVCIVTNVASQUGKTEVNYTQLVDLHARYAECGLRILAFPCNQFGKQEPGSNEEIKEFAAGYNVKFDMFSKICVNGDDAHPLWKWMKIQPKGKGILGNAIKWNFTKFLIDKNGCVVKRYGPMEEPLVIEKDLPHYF", "assay": "Primary qHTS Assay for Inhibitors of Recombinant Selenoprotein Glutathione Peroxidase 4 (GPX4) (AID 1845192); further: nearly all actives have a fitted effect of over 65% in size", "settings": "recombinant GPX4, GR-coupled NADPH fluorescence, 15 min; series mostly up to 50 µM; activity change, negative = inhibition: at the top concentration", "from_the_text": "Assay Provider: Elias S.J. Arner MD PhD.\nDepartment of Medical Biochemistry and Biophysics\nKarolinska Institutet, Solna, Stockholm, Sweden\nSelenoprotein glutathione peroxidases (GPX), like the ubiquitously expressed GPX1 and the ferroptosis modulator GPX4, enact their antioxidant activities by reducing hydroperoxides using glutathione. […] GPX1 and GPX4 inhibitors have thus shown promise as anti-cancer agents. Existing inhibitors are often promiscuous, or modulate GPX activity only indirectly, so novel direct inhibitors identified through screening against GPX1 and GPX4 could be valuable. Here, we developed optimized glutathione reductase (GR)-coupled GPX assays for the biochemical high-throughput screen (HTS) of almost 12,000 compounds with known mechanisms of action. Initial hits were triaged using a GR counter-screen, assessed for isoform specificity using a separate GPX2 assay, and were assessed for general selenocysteine-targeting activity using a thioredoxin reductase (TXNRD1) assay. With this suite of assays, we identified novel GPX1/GPX2- and GPX4-specific inhibitors and can here present a validated pipeline for future discovery research for selenoprotein-targeting agents.\nSEQUENCE No. (e.g., 1, 2, 3, etc.); […] (e.g., Cells, Incubation, Reagent, etc.); VALUE; DESCRIPTION.\n1; Reagent 1; 3 uL; 333.33 nM GPx4 enzyme or no enzyme control in 1536-well, black, solid Greiner assay plate.\n2; Compound; 25 nL; Kalypsis pin tool (Wako USA) equipped with a 1536-well pin head.\n3; Incubation; 30 min; room temperature.\n4; Reagent 2; 1 uL; 500 nM GR, 5 mM GSH, 2.5 mM NADPH solution\n5; Reagent 3; 1 uL; 2.5 mM CHP in 50% EtOH.\n6; Detection; Fluorescence; ViewLux microplate reader, excitation 340 nm and emission 450 nm.\n7; Incubation; 15 min; room temperature.\n8; Detection; Fluorescence; ViewLux microplate reader, excitation 340 nm and emission 450 nm.\nNOTES (numbers refer to Sequence numbers above)\n1. 3 µL of 333.33 nM GPX4 and 0.016% BSA in assay buffer (50 mM Tris-HCl, 2 mM EDTA (pH 7.5), 150 mM NaCl) was added to columns 3-48 of 1536-well plates using a BioRAPTR Flying Reagent Dispenser (Let's Go Robotics (LGR), Carlsbad, CA). A no-enzyme control (0.01% BSA in TES assay buffer) was added to columns 1-2.\n2. 25 nL, library and DMSO controls were added to each well with a pin tool (Kalypsys).\n3. The assay plates were incubated for 30 minutes at room temperature.\n4. 1 µL of master mix (500 nM glutathione reductase (GR), 5 mM reduced glutathione (GSH), 2.5 mM NADPH in assay buffer) was added.\n5. 1 µL of cumene hydroperoxide (CHP) ([2.5 mM] in 50% EtOH) was then added within 5 minutes to initiate the reaction. Final concentrations were: 200 nM GPX4, 1 mM GSH, 0.5 mM CHP, 0.5 mM NADPH, 100 nM GR, 0.01% BSA.\n6. Initial fluorescence readout (t=0) at 340/450 nm was measured using a ViewLux multimodal detector (PerkinElmer, Waltham, MA).\n8. Endpoint fluorescence readout (t=15) at 340/450 nm was measured 15 min after room temperature incubation.", "values": [{"smiles": "CC(=O)OC1C(OC(=O)c2ccccc2)C2C(C)(C)CCC(OC(C)=O)C2(C)C23CCC(C)(C2)C(=O)CC13", "note": "(stereo not given)", "activity change, negative = inhibition": "-11.9% [at 27.8 µM] (inactive)"}, {"smiles": "O=c1cc(N2CCN(c3cccc(C(F)(F)F)c3)CC2)[nH]c(=O)n1C1CCCCC1", "activity change, negative = inhibition": "-1.74% (inactive)"}, {"smiles": "CCC(C)C(=O)OC12C(OC(C)=O)C(C)C3(O)C(C=C(CO)CC4(O)C(=O)C(C)=CC43)C1C2(C)C", "note": "(stereo not given)", "activity change, negative = inhibition": "-9.36% [at 27.8 µM] (inactive)"}, {"smiles": "CCC/C=C/c1cc2c(C=O)c(O)c(CC=C(C)C)cc2o1", "activity change, negative = inhibition": "-25.2% (inactive)"}, {"smiles": "COc1ccccc1S(=O)(=O)Nc1ccc2c(c1)CN(C)C(=O)N2", "activity change, negative = inhibition": "10% (inactive)"}, {"smiles": "CCN(Cc1ccccc1)C(=O)Cn1c(=O)n(C)c2cnc(-c3ccccc3)nc21", "activity change, negative = inhibition": "2.21% (inactive)"}, {"smiles": "CC(C)c1cc(-c2ccc(F)c3ccccc23)nc(N)n1", "activity change, negative = inhibition": "1.95% (inactive)"}, {"smiles": "Fc1ccc2[nH]ccc2c1-c1nc(N2CCOCC2)c2sc(CN3CCN(CC4CC4)CC3)cc2n1", "Potency": "inactive"}, {"smiles": "COc1ccc(CN2CCN(CCCSc3cc(C(C)(C)C)c(O)c(C(C)(C)C)c3)CC2)c(OC)c1OC", "activity change, negative = inhibition": "-11.4% [at 15.3 µM] (inactive)"}, {"smiles": "COC1=CC(=O)O/C1=C(/OC)[C@@H]1O[C@H]1c1ccccc1", "activity change, negative = inhibition": "-14.8% (inactive)"}, {"smiles": "O=C(Nc1cccc(C(F)(F)F)c1)Nc1ccc(Br)cc1-c1nn[nH]n1", "activity change, negative = inhibition": "-0.484% (inactive)"}, {"smiles": "C=C1C(=O)OC2/C=C(\\CO)CC/C=C(\\C=O)C(O)C(OC(=O)C(C)CC)C12", "note": "(stereo not given)", "activity change, negative = inhibition": "4.35% [at 27.8 µM] (inactive)"}, {"smiles": "CC(=O)O[C@@]12CO[C@@H]1C[C@H](O)[C@@]1(C)C(=O)[C@H](O)C3=C(C)[C@@H](OC(=O)[C@H](O)[C@@H](NC(=O)OC(C)(C)C)c4ccccc4)C[C@@](O)([C@@H](OC(=O)c4ccccc4)C12)C3(C)C", "note": "(stereo not given in full)", "activity change, negative = inhibition": "-7.38% [at 27.8 µM] (inactive)"}, {"smiles": "O=C(NCCN1CCN(c2cccc3c2OCCO3)CC1)c1ccc(F)cc1", "activity change, negative = inhibition": "7.14% (inactive)"}, {"smiles": "O=C(O)CC(O)(CC(=O)O)C(=O)O", "activity change, negative = inhibition": "2.36% (inactive)"}, {"smiles": "CSCC[C@H](NC(=O)[C@H](Cc1ccc(OS(=O)(=O)O)cc1)NC(=O)[C@@H](N)CC(=O)O)C(=O)NCC(=O)N[C@@H](Cc1c[nH]c2ccccc12)C(=O)N[C@@H](CCSC)C(=O)N[C@@H](CC(=O)O)C(=O)N[C@@H](Cc1ccccc1)C(N)=O", "Potency": "15.8 µM (active)"}, {"smiles": "COc1cc(O)cc(OC2OC(CO)C(O)C(O)C2O)c1", "note": "(stereo not given)", "activity change, negative = inhibition": "-9.85% (inactive)"}, {"smiles": "COc1cc(N(C)CCN(C)C)c(N)cc1Nc1nccc(-c2cn(C)c3ccccc23)n1", "activity change, negative = inhibition": "-13.8% (inactive)"}, {"smiles": "C=CC(=O)N1CCC[C@@H](n2nc(-c3cccc(C(=O)Nc4ccc(C(C)C)c(C)c4)c3)c3c(N)ncnc32)C1", "activity change, negative = inhibition": "-9.82% (inactive)"}, {"smiles": "Cc1cccc(N2CCN(C(=O)c3cc(S(=O)(=O)N(C)C)ccc3N3CCCC3)CC2)c1C", "activity change, negative = inhibition": "2.1% (inactive)"}, {"smiles": "COc1c(C)cc(NC(=O)c2nn(Cc3ccc(F)cc3)c3c2CN(C(=O)c2ccc[nH]2)C[C@]3(C)C(N)=O)cc1C", "activity change, negative = inhibition": "2.13% [at 15.3 µM] (inactive)"}, {"smiles": "CCC(C)/C=C(C)/C=C/C1=CC2=C(Cl)C(=O)C(C)(OC(C)=O)C(=O)C2(O)C(OC)O1", "note": "(stereo not given)", "activity change, negative = inhibition": "-19.3% [at 27.8 µM] (inactive)"}, {"smiles": "CCCCCCCCC(=O)N[C@H](CN1CCCC1)[C@H](O)c1ccc2c(c1)OCCO2", "activity change, negative = inhibition": "-11.5% (inactive)"}, {"smiles": "CCCc1ccc(OCC(=O)N(Cc2nc(-c3cccnc3)no2)C(C)C)cc1", "activity change, negative = inhibition": "3.76% (inactive)"}, {"smiles": "Cc1onc(-c2ccccc2)c1C(=O)N1CCN(c2ccc([N+](=O)[O-])cc2Cl)CC1", "activity change, negative = inhibition": "-11.2% (inactive)"}, {"smiles": "Cn1ncc(Cl)c1-c1cc(C(=O)NC(CN)Cc2ccc(F)c(F)c2)oc1Cl", "note": "(stereo not given)", "Potency": "inactive"}, {"smiles": "C=C(C)Cn1c(SCC(=O)c2cccs2)nc2sc3c(c2c1=O)CCCC3", "activity change, negative = inhibition": "1.64% (inactive)"}, {"smiles": "CC(C)C(C)C(O)C1CC23CC(=O)C4(O)C(=C2CCC3C1C)C=CC1(O)CC(O)CCC14C", "note": "(stereo not given)", "activity change, negative = inhibition": "-7.82% [at 27.8 µM] (inactive)"}, {"smiles": "C=C1CC[C@@H]2[C@](C)(CO)[C@H](O)CC[C@@]2(C)[C@@H]1/C=C/C1=CCOC1=O", "activity change, negative = inhibition": "-14.6% [at 27.8 µM] (inactive)"}, {"smiles": "CCn1c(N)c(C(=O)NC)c(=O)c2ccc(C#CC(C)(O)COC)nc21", "note": "(stereo not given)", "activity change, negative = inhibition": "-14.7% (inactive)"}, {"smiles": "O=C1COc2nccc(-c3ccccc3F)c2CN1Cc1cc(C(F)(F)F)cc(C(F)(F)F)c1", "activity change, negative = inhibition": "-13.9% (inactive)"}, {"smiles": "CC1=CC2/C=C(\\C)CCC(O)C/C=C/C(=O)OC23C(=O)NC(CC(C)C)C3C1C", "note": "(stereo not given)", "activity change, negative = inhibition": "-23.3% [at 27.8 µM] (inactive)"}, {"smiles": "O=C(N[C@H](Cc1cscn1)C(=O)N[C@@H](CC1CCCCC1)[C@@H](O)[C@@H](O)C1CC1)c1nc2ccccc2[nH]1", "activity change, negative = inhibition": "2.11% (inactive)"}, {"smiles": "CCC(C)C(=O)O[C@H]1[C@@H](OC(=O)c2ccoc2)C[C@](C)(O)[C@]23OC(C)(C)[C@H](C[C@H](OC(=O)c4ccoc4)[C@]12COC(C)=O)[C@H]3OC(C)=O", "note": "(stereo not given in full)", "activity change, negative = inhibition": "-26.6% [at 15.3 µM] (inactive)"}, {"smiles": "CC1(C)C2CCC(CO[C@@H]3O[C@H](CO[C@@H]4OC[C@](O)(CO)[C@H]4O)[C@@H](O)[C@H](O)[C@H]3O)C1C2", "note": "(stereo not given in full)", "activity change, negative = inhibition": "-4.19% [at 27.8 µM] (inactive)"}, {"smiles": "Oc1cccc(-c2c3nc(c(-c4cccc(O)c4)c4ccc([nH]4)c(-c4cccc(O)c4)c4nc(c(-c5cccc(O)c5)c5ccc2[nH]5)CC4)C=C3)c1", "activity change, negative = inhibition": "-17.3% (inactive)"}, {"smiles": "CO[C@H]1O[C@@H]2O[C@@]3(C)CCC4[C@H](C)CCC([C@H]1C)[C@]42OO3", "note": "(stereo not given in full)", "activity change, negative = inhibition": "2.12% (inactive)"}, {"smiles": "Cc1ccc(NC(=O)c2ccc(CN3CCNCC3)cc2)cc1Nc1nccc(-c2cccnc2)n1", "Potency": "inactive"}, {"smiles": "C=C[C@](C)(O)CC[C@H]1C(C)=CC(=O)[C@H]2C(C)(C)CCC[C@]12C", "activity change, negative = inhibition": "-18.3% (inactive)"}, {"smiles": "C=C1C(=O)OC2CC(C)C(CCC(C)=O)=CCC12", "note": "(stereo not given)", "outcome": "inactive"}]}]}
